# From PubChem BioAssay (NCATS)
# Records with an inconclusive call do not appear. Activity calls are given as the source filed them. The call rests on the fitted dose curve; in most records, active means well fitted inhibition curve with a large enough effect; inconclusive means small, poorly fitted or top-dose-only effect; inactive means flat fitted curve, though single readings scatter.
# Molecular target: Calcium and integrin-binding protein 1 (Homo sapiens) (UniProt Q99828)
# Assay: Primary qHTS for Identification of Calcium Integrin Binding Protein 1 (CIB1) Competitor (AID 1508620);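 on activity change, negative = inhibition: GST tagged CIB1 binding a fluorescein labelled alphaIIb integrin peptide tracer; top concentration of the series differs between compounds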
# Conditions: CIB1-GST / FITC-alphaIIb peptide fluorescence polarization; series mostly up to 114 µM; activity change, negative = inhibition: at the top concentration
# In short: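 CIB1-GST (1 uM final) and compound incubated 15 min at room temperature before adding FITC-alphaIIb peptide tracer (100 nM final). Competition for binding read by fluorescence polarization (ex 480, em 540) after another 15 min at room temperature.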
# On the % scale 0 is the no-effect control and ±100 the full control effect; potency means the concentration at half of the fitted maximal effect.
# Calcium and integrin-binding protein 1 (Homo sapiens), sequence (Q99828 whole entry, looked up): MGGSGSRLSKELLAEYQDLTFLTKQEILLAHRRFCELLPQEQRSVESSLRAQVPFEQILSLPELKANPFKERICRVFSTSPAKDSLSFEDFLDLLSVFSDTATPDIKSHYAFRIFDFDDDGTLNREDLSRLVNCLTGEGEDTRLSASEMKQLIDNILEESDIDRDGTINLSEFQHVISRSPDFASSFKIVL
Compound,"activity change, negative = inhibition",Potency
CC(C)(C)C(=O)OCOC(=O)C1N2C(=O)CC2S(=O)(=O)C1(C)C (configuration not stated),0.126% (inactive),
CC(=O)OCC[N+](C)(C)C,1.04% (inactive),
CN1CCCN(C(c2ccccc2)c2ccc(Cl)cc2)CC1 (configuration not stated),0.171% (inactive),
O=C1NC(c2ccccc2)(c2ccccc2)C(=O)N1COP(=O)(O)O,-1.87% (inactive),
CN(C)CCOC(c1ccccc1)c1ccc(Br)cc1 (configuration not stated),1.38% (inactive),
O=C(O)Cn1c(=O)n(Cc2ccc(Br)cc2F)c(=O)c2ccc(Cl)cc21,-2.48% (inactive),
CCCC(=O)c1cc(O)c(O)cc1O,,112 µM (active)
Brc1ccccc1-c1ccccc1,-12% [at 228 µM] (inactive),
CCN1CCN(C(=O)N[C@@H](C(=O)N[C@@H]2C(=O)N3[C@@H]2SC(C)(C)[C@H]3C(=O)O)c2ccccc2)C(=O)C1=O,-1.01% (inactive),
CCCCCCCCCCCCCCCCCCN(C)C,5.69% (inactive),
O=C1Cc2cc(Cl)ccc2N1,-2.59% (inactive),
CCc1cc(S(=O)(=O)O)c2cc(C(C)C)cccc1-2,-5.34% (inactive),
CCCCOCCOC(=O)c1cccnc1,56.1% (inactive),
O=C1CC2(CCCC2)CC(=O)N1CCNCC1COc2ccccc2O1 (configuration not stated),3.9% (inactive),
Cc1ccc(/C=N/n2c(-c3ccccc3)csc2=S)cc1,1.06% (inactive),
CC(=O)CC/C=C(\C)CC/C=C(\C)CC/C=C(\C)CCC=C(C)C,2.17% (inactive),
Cc1onc(-c2c(Cl)cccc2Cl)c1C(=O)Cl,2.91% (inactive),
OC[C@]1(O)OC[C@@H](O)[C@H](O)[C@@H]1O,-4.16% (inactive),
CCCC(=O)O[C@]1(C(=O)CCl)[C@@H](C)C[C@H]2[C@@H]3CCC4=CC(=O)C=C[C@]4(C)[C@@]3(F)C(=O)C[C@@]21C,5.79% (inactive),
NC(=O)C1(N2CCCCC2)CCN(CCCN2c3ccccc3CCc3ccc(Cl)cc32)CC1,-11.2% (inactive),
CC(CC1c2ccccc2CCc2ccccc21)CN(C)C (configuration not stated),-2.92% (inactive),
COc1ccc2c(c1)CCCC2=O,-1.68% (inactive),
CC(=O)OCC(=O)[C@@]1(O)CCC2C3CCC4=CC(=O)CC[C@]4(C)C3[C@@H](O)C[C@@]21C (some centres not stated),7.04% (inactive),
CC(C)(C)C1CCC(CC2=C(O)c3ccccc3C(=O)C2=O)CC1 (configuration not stated),-1.45% (inactive),
CC(=O)O[C@H]1CC[C@@]2(C)C(=CC[C@@H]3[C@@H]2CC[C@]2(C)C(C(C)=O)=CC[C@@H]32)C1,-7.6% (inactive),
O=C(CCCl)NCc1ccccc1,7.28% (inactive),
CCCCN(CCN(CCCC)C(=O)N1CCOCC1)C(=O)N1CCOCC1,52.3% (inactive),
